The list is not random: actives were taken first. Their share in the collection is about 2.4%.
Wnt bcat act: activates Wnt/beta-catenin signaling in a reporter cell assay; 300,000 compounds, 1.2% hits; activator, plate reader; AID 743398; activation, % at 9.35 µM; in the data active = activation above about 30%, passing the limit was not always enough; inconclusive = no clear call, values can overlap the other calls;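 note: 0% = neutral control wells and 100% = positive control wells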
NSD2 HMT inh: inhibitors of human histone methyltransferase NSD2. O96028. NSD2 peptide methylation, AlphaScreen, 120 min. inhibition, % at 12.5 µM. 310,000 compounds, 0.54% hits. AID 743445
Target sequence (O96028 whole entry, looked up): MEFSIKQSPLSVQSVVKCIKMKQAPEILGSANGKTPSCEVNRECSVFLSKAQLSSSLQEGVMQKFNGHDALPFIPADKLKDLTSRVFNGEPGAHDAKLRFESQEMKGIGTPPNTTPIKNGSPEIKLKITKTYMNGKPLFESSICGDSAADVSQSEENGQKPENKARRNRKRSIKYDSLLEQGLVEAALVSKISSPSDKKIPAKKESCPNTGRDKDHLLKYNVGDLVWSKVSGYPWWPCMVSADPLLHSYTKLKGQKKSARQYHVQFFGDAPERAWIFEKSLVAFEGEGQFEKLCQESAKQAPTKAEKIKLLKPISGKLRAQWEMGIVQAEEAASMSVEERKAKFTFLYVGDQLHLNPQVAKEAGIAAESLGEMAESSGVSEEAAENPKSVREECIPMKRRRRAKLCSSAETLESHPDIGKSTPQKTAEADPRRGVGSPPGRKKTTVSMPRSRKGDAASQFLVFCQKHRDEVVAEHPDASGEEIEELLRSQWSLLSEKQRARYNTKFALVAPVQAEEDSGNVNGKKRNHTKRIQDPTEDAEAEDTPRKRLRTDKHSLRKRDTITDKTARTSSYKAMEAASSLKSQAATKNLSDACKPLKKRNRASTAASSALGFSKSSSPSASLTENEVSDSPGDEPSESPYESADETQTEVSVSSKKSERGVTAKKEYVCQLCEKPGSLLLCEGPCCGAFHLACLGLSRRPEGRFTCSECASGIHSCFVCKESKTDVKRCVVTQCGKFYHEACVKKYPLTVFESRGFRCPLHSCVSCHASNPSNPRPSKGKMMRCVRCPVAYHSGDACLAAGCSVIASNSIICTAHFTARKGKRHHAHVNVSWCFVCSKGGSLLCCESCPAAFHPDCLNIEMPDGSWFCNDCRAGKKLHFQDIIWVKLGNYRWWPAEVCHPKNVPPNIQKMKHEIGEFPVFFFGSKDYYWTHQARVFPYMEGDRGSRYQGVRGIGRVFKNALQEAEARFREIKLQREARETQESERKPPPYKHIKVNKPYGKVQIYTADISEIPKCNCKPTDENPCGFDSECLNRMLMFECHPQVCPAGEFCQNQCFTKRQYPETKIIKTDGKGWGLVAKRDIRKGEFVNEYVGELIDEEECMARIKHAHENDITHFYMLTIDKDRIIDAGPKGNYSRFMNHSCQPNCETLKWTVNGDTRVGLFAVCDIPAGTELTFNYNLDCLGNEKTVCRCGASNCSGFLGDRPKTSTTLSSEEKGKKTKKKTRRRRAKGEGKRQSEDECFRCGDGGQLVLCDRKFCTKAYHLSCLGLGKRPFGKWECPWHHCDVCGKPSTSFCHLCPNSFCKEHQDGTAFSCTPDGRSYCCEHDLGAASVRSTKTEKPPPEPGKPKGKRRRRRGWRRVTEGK
MITF TRPM1 HTS: activators of MITF-driven TRPM1 promoter activity in SK-MEL-5 cells; SK-MEL-5 TRPM1-promoter luciferase, 24 h; % of positive control, neutral wells = 0; activation, % at 12.5 µM; 300,000 compounds, 0.75% hits;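 active = mean activation of at least 80% with every replicate also reaching 80%; inconclusive = mean reaches 80% but some replicate falls short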;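 note: 0% = neutral control wells and 100% = parthenolide positive control wells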
GSIS activator: GLuc luminescence reporter in INS-1E cells, primary screen for activators of glucose-dependent secretion of insulin | INS-1E GLuc reporter insulin secretion, 2-3 h | activation, % at 16.6 µM | 370,000 compounds, 0.61% hits | AID 743287;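 active = lowest replicate activation of at least 40%, so every replicate reaches that level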;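 note: 0% = median of neutral control wells and 100% = median of IBMX positive control wells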
miR-122 sensor: blocks miR-122 activity in Huh7 sensor cells; Huh7 miR-122 Renilla luciferase sensor, 48 h; neutral wells = 0, positive control = 100; activation (reporter increase), % at 12.5 µM; 340,000 compounds, 0.3% hits; AID 602342;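 active = mean replicate activation score at least 90 and every replicate individually at or above 90; inconclusive = only one of the two criteria met; inactive = neither criterion met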;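 note: higher luciferase means less miR-122 activity so hits act as miR-122 inhibitors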
DYRK1A inh: Dyrk1A (rat) kinase inhibition | Q63470 | AID 504441 | inhibition, % at 12.5 µM | ADP-Glo luminescence, NFATc1 peptide | 310,000 compounds, 0.43% hits;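 note: plate controls were vehicle with enzyme for no effect and no enzyme for full effect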
The depositor's hits bear a star; u = inconclusive; x = not tested or not shown; + = active, no number; [ ] = another dose, or the depositor's remark. Cut-off read from the data, not from the text of the source, unless noted: active = inhibition above about 50%; inactive = the rest.

SMILES	Wnt bcat act	NSD2 HMT inh	MITF TRPM1 HTS	GSIS activator	miR-122 sensor	DYRK1A inh
COc1cccc(-c2nc3sc4c(c3c(=O)[nH]2)CCCCC4)c1	x	-2	114*	30	-3	-16
CCOc1ccc(S(=O)(=O)Nc2ccc(Cl)cn2)c(C)c1C	0	-1	x	x	65	-6
Cc1ccsc1/C=N/Nc1nc2ccccc2[nH]1	115*	14	48	-14	-1	20
COC(=O)c1ccccc1NC(=O)COc1ccccc1[N+](=O)[O-]	0	-5	-12	10	x	32
C=CCNc1ncnc2c1[nH]c1ccc(C)cc12	20	3	53	-57	x	x
Cc1ccc(S(=O)(=O)NCc2cccnc2)cc1C	4	-2	11	20	29	-3
O=C(NCCCN1CCCC1=O)c1cccc(S(=O)(=O)Nc2ccc(Br)cc2)c1	-1	-2	-4	-55	110*	-3
O=C(Nc1ccccc1)Nc1ccccn1	x	1	74	x	0	0
COC(=O)c1ccc(-c2ccc(F)cc2)nc1C	28	-3	105*	1	-2	1
Cc1ccc2cc(NC(=O)c3ccccc3)ccc2n1	40*	30	49	2	1	7
COc1ccccc1C(=O)COC(=O)c1cc(=O)[nH]c2ccccc12	3	0	11	24	2	0
O=C1NC(=Nc2ccccc2)S/C1=C/c1cccs1	51*	-3	48	11	x	9
Cc1ccc(/C=N/NC(=O)c2ccco2)s1	45*	0	44	x	-1	14
C[C@@H]1CN([C@@H](C)CO)C(=O)c2cc(NC(=O)Nc3ccc4c(c3)OCO4)ccc2O[C@@H](C)CCCCO[C@@H]1CN(C)C(=O)c1ccccc1	x	x	x	6	6[16.7 µM]	x
Cc1ccc(C(=O)OCC(=O)c2ccccc2)cc1	36*	-3	64	-4	-4	1
Cc1nn(-c2ccccc2)c(C)c1/C=N/n1c(-c2ccc(C(C)(C)C)cc2)n[nH]c1=S	x	2	6	x	-14	7
CCC(=O)Nc1ccc(Br)cn1	-1	-4	-5	3	2	-2
Brc1ccsc1/C=N/Nc1ccccc1	41*	0	x	x	x	-1
COc1ccc(S(=O)(=O)Nc2ccc(S(=O)(=O)N3CCOCC3)cc2)cc1	x	12	x	x	160*	7
CCCNC(=O)N1CC2(CN(Cc3nccs3)C2)c2c([nH]c3cc(OC)ccc23)[C@H]1CO	x	x	x	22	x	x
N#Cc1cccc(-c2ccc([C@@H]3[C@@H]4CN(S(=O)(=O)c5ccc(-c6ccccc6)cc5)C[C@H]3N4)cc2)c1	x	x	x	556*	x	x
O=C1C(C=NCCN2CCOCC2)=C(O)c2ccccc21	34*	0	35	25	-4	18
O=C1C(=Cc2ccco2)CCCC1=Cc1ccco1	3	22	53	-25	x	-2
O=C(CSc1ccccc1)Nc1nc2ccccc2[nH]1	15	1	46	7	x	-5
COc1ccc2c3c(n(C)c2c1)[C@H](CO)N(Cc1ccccc1OC)CC31CN(C(=O)C2CC2)C1	x	x	x	0	x	x
SMILES	Wnt bcat act	NSD2 HMT inh	MITF TRPM1 HTS	GSIS activator	miR-122 sensor	DYRK1A inh
O=C(O)CC1=C(Nc2ccccc2)C(=O)N(c2ccccc2)C1c1ccc(Br)cc1 (centres undefined)	36*	1	16	5	2	x
O=[N+]([O-])c1cccc(-c2nc(-c3ccccc3)c(-c3cccs3)[nH]2)c1	x	-1	-3	48*	2	0
COc1ccc(C#Cc2ccc([C@@H]3[C@@H](CO)N4CCCCN(C(=O)Nc5cccc(F)c5)C[C@H]34)cc2)cc1	x	x	x	-20	-9[16.7 µM]	x
Cc1ccc(-c2ccc(C3[C@@H]4CN(C(=O)Nc5ccc(C(F)(F)F)cc5)C[C@H]3N4)cc2)cc1 (some centres undefined)	x	x	x	+	x	x
O=C(Nc1ccncc1)c1cccc2ccccc12	5	1	4	-2	-18	x
CN1C(=O)c2cc(NC(=O)C3CCOCC3)ccc2OC[C@H]2O[C@H](CC(=O)NC3CCCC3)CC[C@@H]21	x	x	x	11	7[16.7 µM]	x
O=C(COc1ccccc1C(=O)c1cnn(-c2ccccc2)c1)Nc1ccc2ccccc2c1	7	-1	114*	x	-1	1
CC(C)c1ccc(NC(=O)c2csnn2)cc1	20	-1	84*	7	1	5
COc1ccc(NC(=O)Nc2ccc3c(c2)C(=O)N([C@@H](C)CO)C[C@@H](C)[C@H](CN(C)C)O3)cc1	x	x	x	11	-6[16.7 µM]	x
CCc1nc2oc3ccccc3c(=O)c2c(=O)n1-c1ccc(C)cc1	44*	5	x	1	13	x
Cc1ccc(C)c(-n2ccnc2SCC(=O)Nc2cccc(S(=O)(=O)NC3=NCCC3)c2)c1	47*	7	-8	x	10	3
CC(=O)N(C)C[C@H]1Oc2cc(C#CC3CC3)ccc2S(=O)(=O)N([C@@H](C)CO)C[C@H]1C	x	x	x	7	-8[16.7 µM]	x
CCOC(=O)C(CC(=O)c1ccccc1)CC(=O)c1ccccc1	6	-7	87*	16	x	-1
COc1ccc(NC(=O)N(C)C[C@H]2Oc3c(NC(=O)C4CCOCC4)cccc3C(=O)N([C@@H](C)CO)C[C@@H]2C)cc1	x	x	x	0	70[16.7 µM]	x
Cc1cccc2c1-c1sc(C(=O)N3CCCCC3)cc1CO2	23	x	88*	-25	3	10
COc1ccc(NC(=O)c2ccccc2NC(=O)C2CCCCC2C(=O)O)cc1 (centres undefined)	38*	-4	x	-6	-7	x
CC(=O)N(C)C[C@@H]1Oc2ccc(N)cc2CC(=O)N(C)C[C@@H]1C	x	x	x	1	x	x
CC(=O)c1cc(C(=O)Nc2ccc3ccccc3c2)c(C)o1	-1	-5	-14	-1	-5	3
Cc1ccc2nc(-c3ccc(NC(=O)CCN4C(=O)c5ccccc5C4=O)cc3)sc2c1	17	-1	23	x	-3	-1
COC(=O)c1ccc2c(=O)[nH]c(CSc3nc(C)cs3)nc2c1	35*	-2	31	-20	3	11
COc1ccc(S(=O)(=O)N(C)C[C@@H]2Oc3cc(C#CC4CC4)ccc3S(=O)(=O)N([C@@H](C)CO)C[C@@H]2C)cc1	x	x	x	-8	4[16.7 µM]	x
Clc1cc2nc(-c3cccnc3Cl)[nH]c2cc1Cl	47*	1	89*	-15	x	-4
COc1ccccc1-c1ccc(C2[C@H]3CNC[C@@H]2N3Cc2cc(-c3ccccc3)on2)cc1 (some centres undefined)	x	x	x	-2	x	x
O=C(c1ccc(N2CCOCC2)cc1)c1cccs1	42*	-2	x	x	1	4
COC(=O)c1c(-c2ccc(OC)cc2)sc2ccc(OC)cc12	42*	x	67	0	9	5
CCCN1[C@H](C(=O)N(C)C)[C@@H](CO)[C@@H]2Cn3c(ccc(-c4ccccc4OC)c3=O)[C@@H]21	x	x	x	1	x	x

Screening data deposited in PubChem BioAssay by Broad Institute.
